Test results as given in PubChem BioAssay (NCI).
Compounds without any hit were thinned out: in the full panel of roughly 83,000, 20% have a hit.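 How to read the values: 0–100, growth inhibition (40 = 60% inhibited); 0, no net growth; -100 to 0, cell death (-40 = 40% of starting cells died; -100 = all dead).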 A number with no mark means an inactive call. Active and inactive are the calls of the source. Rule for the calls: active = growth percent below 10; inactive = the rest.

Tests used:
Test in all cases: NCI-60 one-dose screen, 48 h (100 = growth as untreated, 0 = no growth, -100 = all killed)
Conditions in all cases: 10 µM unless noted
T-47D breast = tested on: T-47D breast
BT-549 breast = tested on: BT-549 breast
MDA-MB-435 melanoma = tested on: MDA-MB-435 melanoma
SW-620 colon = tested on: SW-620 colon
MCF7 breast = tested on: MCF7 breast
HCT-116 colon = tested on: HCT-116 colon
HCC-2998 colon = tested on: HCC-2998 colon
KM12 colon = tested on: KM12 colon

Row | Structure (SMILES) | growth (T-47D breast) | growth (BT-549 breast) | growth (MDA-MB-435 melanoma) | growth (SW-620 colon) | growth (MCF7 breast) | growth (HCT-116 colon) | growth (HCC-2998 colon) | growth (KM12 colon)
1 | CC(=O)O[C@H]1CC[C@]2(C)[C@H]3C(=O)C=C4[C@@H]5C[C@](C)(C(=O)N6CCCNCC6)CC[C@]5(C)CC[C@@]4(C)[C@]3(C)CC[C@H]2C1(C)C | -49.6% (active) | 86.9% | -14.9% (active) | -88.7% (active) | -88.7% (active) | -95.3% (active) | 11.2% | 13.4%
2 | COc1cc2ncnc(Nc3ccc(Oc4ccnc(C)c4)c(C)c3)c2cc1NC(=O)CC1CCSS1 (configuration not stated) | -66% (active) | -48.4% (active) | -33.4% (active) | -33.7% (active) | -69.6% (active) | -65.5% (active) | -88.6% (active) | -68.8% (active)
3 | Cn1c(=O)c2c(nc(Br)n2CC(=O)Nc2ccc(F)cc2)n(C)c1=O | 87.2% | 101% | 112% | 105% | 99.2% | 84.5% | 114% | 101%
4 | COc1ccc(/C=C/C(=O)NCCO)cc1 | 89.8% | 102% | 104% | 99.3% | 94.8% | 101% | 103% | 103%
5 | Cc1ccc(S(=O)(=O)Nc2ccc(-c3cc(-c4cccc(F)c4)c(C#N)c(N)n3)cc2)cc1 | -27.2% (active) | 7.45% (active) | 19.6% | -31.7% (active) | 11.3% | -73.2% (active) | 39.7% | 46.7%
6 | O=c1[nH]c(=S)[nH]c2nc[nH]c12 | 105% | 109% | 110% | 99.2% | 97.4% | 93.9% | 99.7% | 106%
7 | O=C1c2cccc3cccc(c23)C(=O)N1CC#Cc1ccc2c3c(cccc13)C(=O)N(CCN1CCNCC1)C2=O | 38.3% | 101% | 105% | 28.3% | -43.9% (active) | -64.1% (active) | 104% | 98.9%
8 | COc1ccc(C2=NN(c3nc(-c4ccc(OC)cc4)c(C#N)c(=O)n3C)C(=O)CC2)cc1 | 92.4% | 107% | 109% | 108% | 92% | 97.4% | 91.8% | 107%
9 | Fc1ccc2[nH]cc(-c3nc(-c4c[nH]c5ncccc45)cs3)c2c1 | 47.3% | 20.6% | 62.1% | 47.2% | 30.3% | 26.2% | 84.4% | 38.9%
10 | CCN1CCN(C(=O)[C@@]2(C)CC[C@]3(C)CC[C@]4(C)C(=CC(=O)[C@@H]5[C@@]6(C)CC[C@H](OCCC#N)C(C)(C)[C@@H]6CC[C@]54C)[C@@H]3C2)CC1 | 66% | 79% | 81.5% | 97.9% | 78.2% | 80.6% | 101% | 98.5%
11 | COC(=O)[C@]12CC[C@@H](C)[C@H](C)[C@@H]1C1=CC(=O)[C@@H]3[C@@]4(C)C[C@@H](OC(C)=O)[C@H](OC(C)=O)[C@@](C)(COC(C)=O)[C@@H]4C(=O)C[C@@]3(C)[C@]1(C)CC2 | 45.1% | 17.8% | 57.8% | 50.2% | 42.5% | 22.6% | 68.7% | 44.7%
12 | COc1ccc2c(c1)c(-c1nc(-c3c[nH]c4ncccc34)cs1)cn2C | 41.4% | 72.8% | 69.6% | 83.3% | 14.9% | 56.7% | 83.1% | 24%
13 | Oc1cccc2ccc(N/N=C/c3cc(CN4CCCCC4)c(O)c4ncccc34)nc12 | 25.3% | 11.1% | 20.2% | 16% | 10.3% | 1.57% (active) | 5.61% (active) | 9.18% (active)
14 | N#CC1C(=N)Cc2ccccc2-c2ccccc21 (configuration not stated) | 60.9% | 41.5% | -23.8% (active) | 19.2% | 31.4% | 33.1% | 86.8% | 18%
